An excerpt weighted towards active compounds, which were near 4.2% of everything screened.
MCF10A rereplic = DNA re-replication induction in MCF 10a cells | Potency, µM (series often up to 46.1 µM), usual class: activators | actives 2.9% (n = 350,000) | MCF 10A DNA re-replication, Hoechst nuclear intensity, 48 h; further: nearly all actives have a fitted effect of over 50% in size
SW480 rereplic = inducers of DNA re-replication in SW480 colon cancer cells; SW480 DNA re-replication, Hoechst DNA content imaging, 48 h; Potency, µM (top dose mostly 46.1 µM), most hits filed as activators; actives 1.8% (n = 340,000); AID 624297; further: nearly all actives have a fitted effect of over 55% in size
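Image-based read-out: total Hoechst fluorescence of nuclei (405 nm excitation, 500-530 nm emission), with hits raising the fraction of high-intensity nuclei. SW480 colon cells incubated 48 hr with compounds at 37 C.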
Mito fusion act = blocks mitochondrial division or promotes mitochondrial fusion | S. cerevisiae fusion-defective mutant growth rescue, CellTiterGlo 48 h | Potency, µM (series often up to 46.1 µM), most hits filed as activators | actives 0.23% (n = 320,000); further: nearly all actives have a fitted effect of over 45% in size
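Temperature-sensitive fusion-defective S. cerevisiae (e.g. fzo1-1, mgm1-5) were grown with compound in YPEG medium (3% ethanol, 3% glycerol) for 48 hours at 37C. Growth rescue was measured as viability by CellTiterGlo luminescence after 10 minutes at ambient.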
Integrin act MD = integrin-mediated muscular dystrophy alleviation activation; alpha7betagal myoblasts, beta-gal FDG fluorescence, 48 h; Potency, µM (titrated, usually from 38.3 µM), actives largely listed as activators; actives 0.064% (n = 350,000); further: nearly all actives have a fitted effect of over 60% in size
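Alpha7betagal+/- myoblasts (passage 13) were plated 16-24 hr, then exposed to compounds (1:260 dilution of DMSO stock) for 48 hours at 37C. After MPER lysis, β-galactosidase reporter activity was read as FDG fluorescence (ex 480/em 540) after 30 minutes.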
A-T KAP1 phos = candidate therapy for ataxia-telangiectasia. Potency, µM (doses to about 57.5 µM), most hits filed as activators. actives 0.19% (n = 320,000). F2112 A-T fibroblasts, KAP-1 phosphorylation AlphaLISA; neocarzinostatin DNA damage 30 min before lysis; further: nearly all actives have a fitted effect of over 45% in size
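ATM-like activity read as KAP-1 phosphorylation via AlphaLISA donor/acceptor antibody pairs after lysis and 6 hr at 25C. Cells were ATM-null patient fibroblasts (F2112, hTERT), dosed 60 min, then exposed to the DSB inducer NCS for 30 min.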
A number is an active result; [ ] = dose if it differs, or a comment. The call rests on the fitted dose curve; in most records, active means well fitted activation curve with a large enough effect; inconclusive means small, poorly fitted or top-dose-only effect; inactive means no such curve, though single readings can be large or run the other way.

`COc1ccc(OC)c(/C=C2\S/C(=N/NC(=O)c3ccc4ccccc4c3)NC2=O)c1` gave MCF10A rereplic 16µM, SW480 rereplic inactive, Mito fusion act inactive, Integrin act MD inactive and A-T KAP1 phos inactive.
`CCc1nc(SCC(=O)N2c3ccccc3CC2C)c2c(C)c(C)sc2n1` (stereo not drawn) gave MCF10A rereplic inconclusive, SW480 rereplic 20.6µM, Mito fusion act inactive, Integrin act MD inactive and A-T KAP1 phos inactive.
For CCCN1C(=O)C(=O)c2cc(Cl)ccc21 the results were MCF10A rereplic 21µM, SW480 rereplic 16µM, Integrin act MD inactive and A-T KAP1 phos inactive.
Screening O=C(NCc1ccccn1)c1ccc(NS(=O)(=O)c2ccccc2)cc1 returned MCF10A rereplic inactive, SW480 rereplic inactive, Mito fusion act inactive, Integrin act MD inconclusive and A-T KAP1 phos inactive.
`O=C(Cn1cc(/C=C\[N+](=O)[O-])c2ccccc21)Nc1ccccc1` gave MCF10A rereplic 8.2µM, SW480 rereplic inconclusive, Mito fusion act inactive, Integrin act MD inactive and A-T KAP1 phos inactive.
For Cc1ccccc1NC(=O)C(Cl)=C(Cl)Cl the results were MCF10A rereplic 18µM, SW480 rereplic inconclusive, Mito fusion act inactive, Integrin act MD inactive and A-T KAP1 phos inactive.
For C=C1CC2C(CCC3(C)C2CCC3(O)C(C)=O)C2(C)CCC(=O)C=C12 (stereo not drawn) the results were MCF10A rereplic 23.1µM, SW480 rereplic inactive[9.22 µM], Mito fusion act inactive, Integrin act MD inactive and A-T KAP1 phos inactive.
Screening CC[C@]12c3[nH]c4cc(-c5ccco5)ccc4c3CCN1C(=O)[C@@H](CC(=O)NCc1ccc(OC)c(OC)c1)C[C@@H]2C(=O)N1CCN(C(=O)c2ccco2)CC1 returned MCF10A rereplic inactive, SW480 rereplic 4.1µM, Integrin act MD inactive and A-T KAP1 phos inactive.
Screening Cc1ccc(S(=O)(=O)N2CCC(=O)N(C(COCc3cccc(C)c3)Cc3ccccc3)CC2)cc1 (stereo not drawn) returned MCF10A rereplic 8.2µM, SW480 rereplic inconclusive, Mito fusion act inactive, Integrin act MD inactive and A-T KAP1 phos inactive.
For CC1CC(C)CN(S(=O)(=O)c2ccc(C(=O)OCC(=O)Nc3ccccc3)cc2)C1 (stereo not drawn) the results were Integrin act MD inactive.
`S=C(NCc1ccncc1)Nc1cccc(Cl)c1` gave MCF10A rereplic inactive, SW480 rereplic inactive, Mito fusion act inactive, Integrin act MD inactive and A-T KAP1 phos inactive.
Cc1ccc2nc(N3CCN(CCO)CC3)nc(-c3ccccc3)c2c1 was read as MCF10A rereplic 3.7µM, SW480 rereplic 12µM, Mito fusion act inactive, Integrin act MD inactive and A-T KAP1 phos inactive.
For CCOc1cc(/C=C/c2nc3cc(C)c(C)cc3s2)ccc1OCC(=O)N1CCOCC1 the results were MCF10A rereplic 13µM, SW480 rereplic inconclusive, Mito fusion act inactive, Integrin act MD inactive and A-T KAP1 phos inactive.
Screening CCCN1CCN(CCCNC(=O)c2cc3c(s2)-c2c(C)cccc2OC3)CC1 returned MCF10A rereplic inconclusive, SW480 rereplic inconclusive, Mito fusion act inactive, Integrin act MD inactive and A-T KAP1 phos inactive.
For COc1ccc(/C=C/C(=O)N(C)C2(C)CCS(=O)(=O)C2)cc1 (stereo not drawn) the results were MCF10A rereplic inactive, SW480 rereplic 23µM, Mito fusion act inactive, Integrin act MD inactive and A-T KAP1 phos inactive.
Screening COc1cccc(N2C(=O)CC(N3CCN(S(=O)(=O)c4ccccc4[N+](=O)[O-])CC3)C2=O)c1 (stereo not drawn) returned MCF10A rereplic inactive, SW480 rereplic inactive and Integrin act MD inactive.
Screening COc1ccc(OC)c(-c2csc(NC(=O)c3ccc(F)cc3)n2)c1 returned MCF10A rereplic 6.5µM, SW480 rereplic inconclusive, Mito fusion act inactive, Integrin act MD inactive and A-T KAP1 phos inactive.
O=C1NC(Cc2ccccc2)c2nc3cc(Cl)ccc3c(=O)n2-c2ncccc21 (stereo not drawn) was read as Integrin act MD inactive.
`COc1ccc(S(=O)(=O)NCc2ccccn2)cc1OC` gave MCF10A rereplic inactive, SW480 rereplic inactive, Mito fusion act inactive, Integrin act MD inactive and A-T KAP1 phos inactive.
O=C1Nc2ccc(Br)cc2C12NNc1ccccc1O2 (stereo not drawn) was read as MCF10A rereplic 23µM, SW480 rereplic inactive, Mito fusion act inactive, Integrin act MD inactive and A-T KAP1 phos inactive.
`O=C(NCC1CCCO1)c1cccc2c1C(=O)c1ccc(N3CCC(Cc4ccccc4)CC3)cc1S2(=O)=O` (stereo not drawn) gave MCF10A rereplic 3.7µM, SW480 rereplic inactive, Integrin act MD inactive and A-T KAP1 phos inactive.
Screening CN=C1C=CC(=C(c2ccc(N(C)C)cc2)c2ccc(N(C)C)cc2)C=C1 returned MCF10A rereplic inactive and SW480 rereplic inconclusive.
CCOC(=O)N1CCC(N2C(=O)c3ccccc3C2Nc2ccc3c(C)cc(=O)oc3c2)CC1 (stereo not drawn) was read as MCF10A rereplic inactive, SW480 rereplic inactive, Mito fusion act inactive, Integrin act MD inactive and A-T KAP1 phos 40µM.
CCn1c2ccccc2c2cc(NC(=O)c3cccc(OC)c3OC)ccc21 was read as MCF10A rereplic inactive, SW480 rereplic inactive, Mito fusion act inconclusive, Integrin act MD inactive and A-T KAP1 phos inactive.
Nc1c(C(=O)NC2CCCC2)c2nc3ccccc3nc2n1/N=C/c1cccnc1 was read as MCF10A rereplic 4.1µM, SW480 rereplic inconclusive and Integrin act MD inactive.
C=CC[C@H](CC(=O)N(CCO)Cc1ccccc1)C(=O)N[C@@H](COC(=O)[C@@H](CC=C)Cc1ccc(F)cc1)Cc1c[nH]c2ccccc12 was read as MCF10A rereplic 18.4µM, SW480 rereplic 20.6µM, Integrin act MD inactive and A-T KAP1 phos inactive.
`C=CCC[C@@H](Cc1ccc(F)cc1)C(=O)OC[C@H](Cc1c[nH]c2ccccc12)NC(=O)[C@@H](CC=C)CC(=O)N[C@H](CO)Cc1ccccc1` gave MCF10A rereplic inactive, SW480 rereplic 3.66µM, Integrin act MD inactive and A-T KAP1 phos inactive.
Screening Cc1ccc(NC(=O)Cn2c(=O)ccn(Cc3ccccc3)c2=O)cc1S(=O)(=O)N1CCOCC1 returned MCF10A rereplic inactive, SW480 rereplic inactive and Integrin act MD inactive.
For C=CCC[C@@H](Cc1ccc(F)cc1)C(=O)OC[C@@H](Cc1c[nH]c2ccccc12)NC(=O)[C@H](CC=C)CC(=O)N(CCO)Cc1ccccc1 the results were MCF10A rereplic 23.1µM, SW480 rereplic inconclusive, Integrin act MD inactive and A-T KAP1 phos inactive.
Cc1cccc(-n2nc3c(c2NC(=O)C2CC2)CS(=O)(=O)C3)c1C was read as MCF10A rereplic inactive, SW480 rereplic inactive, Mito fusion act inactive, Integrin act MD inconclusive and A-T KAP1 phos inactive.
Screening c1ccc(-n2cnc3cc(NCc4ccccn4)ccc32)cc1 returned MCF10A rereplic 5.8µM, SW480 rereplic 21µM, Mito fusion act inactive, Integrin act MD inactive and A-T KAP1 phos inactive.
